A selection: hits, their analogues and other compounds. The true share with any hit is near 5.2%.
APOBEC3A inh – APOBEC3A ssDNA deaminase inhibitors, primary screen, selectivity assay for APOBEC3G inhibitor project, biochemical, FAM/TAMRA oligo cleavage fluorescence | recombinant A3A, FAM/TAMRA ssDNA deamination fluorescence | inhibition, % at 20 µM | 330,000 tested, 0.41% active;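 active = at least 40% inhibition at 20 µM here, with at most 30% in a related deaminase screen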;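 note: plate controls were A3A with DMSO for no effect and wells lacking A3A enzyme for full effect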
Yeast superoxide – reduction of superoxide in aged yeast, primary screen, HTS | S. cerevisiae aged cells, superoxide DHE fluorescence; hits give low values | superoxide response (% of plate mean), % at 10 µM | 330,000 tested, 0.18% active | AID 2690, 2010;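 active = superoxide response under a set limit, about three screen SD below normal, cut at about 65% in these data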;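 note: yeast aged for seven days with compound at 30 °C before DHE staining; 100% = average MFI of all compound-treated wells on the plate with controls excluded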
NRP1-CendR mod – modulators of CendR peptide binding to NRP-1, primary screen, biochemical, fluorescence polarization, uHTS; Neuropilin-1 (Homo sapiens), O14786; FAM-RPARPAR peptide binding to NRP-1; inhibition, % at 25 µM; 360,000 tested, 0.85% active;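 active = inhibition or corrected inhibition above about 18%, plus a signal ratio from 0.5 to 1.5, limit read from the data, passing the limit was not always enough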
ALR inh – inhibitors of human ALR sulfhydryl oxidase, primary screen, biochemical, H2O2 detection, HRP-luminol luminescence, single point | inhibition, % (test concentration not listed) | FAD-linked sulfhydryl oxidase ALR (Homo sapiens), P55789 | 290,000 tested, 3.8% active | purified ALR, DTT oxidation;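 active = mean replicate inhibition above about 79%, with every replicate also reaching it, limit read from the data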
Target sequence (P55789 whole entry, looked up): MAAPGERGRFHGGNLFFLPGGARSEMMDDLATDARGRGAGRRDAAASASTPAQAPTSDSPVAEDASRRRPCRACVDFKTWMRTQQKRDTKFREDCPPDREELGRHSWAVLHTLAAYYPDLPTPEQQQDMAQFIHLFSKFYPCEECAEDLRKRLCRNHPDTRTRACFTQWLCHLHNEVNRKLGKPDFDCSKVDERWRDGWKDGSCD
A3G deaminase – APOBEC3G DNA deaminase inhibitors, primary screen, biochemical, fluorescence, single-stranded DNA substrate, uHTS. DNA dC->dU-editing enzyme APOBEC-3G (Homo sapiens), Q9HC16. recombinant A3G, ssDNA deamination FAM/TAMRA fluorescence. inhibition, % at 20 µM. 330,000 tested, 0.28% active;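 active = inhibition of at least 40% at 20 µM, with no more than 30% in the related APOBEC3A deaminase screen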;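 note: plate controls were DMSO wells with A3G for no effect and wells lacking A3G enzyme for full effect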
Target sequence (Q9HC16 whole entry, looked up): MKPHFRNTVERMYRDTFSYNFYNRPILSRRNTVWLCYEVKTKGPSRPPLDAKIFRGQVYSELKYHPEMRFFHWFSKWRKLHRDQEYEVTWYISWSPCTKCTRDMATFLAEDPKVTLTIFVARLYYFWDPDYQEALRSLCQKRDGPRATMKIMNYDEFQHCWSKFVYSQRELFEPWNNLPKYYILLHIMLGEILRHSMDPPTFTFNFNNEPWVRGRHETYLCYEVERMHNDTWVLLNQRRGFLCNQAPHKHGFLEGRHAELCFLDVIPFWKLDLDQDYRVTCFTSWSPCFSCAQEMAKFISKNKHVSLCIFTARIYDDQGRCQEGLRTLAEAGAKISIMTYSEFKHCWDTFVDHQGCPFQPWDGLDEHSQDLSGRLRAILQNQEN
M18AAP inhibitor – PfM18AAP inhibitors, malaria aminopeptidase, primary screen, biochemical, QFRET, recombinant enzyme; 290,000 tested, 1.2% active; H-Glu-NHMec fluorogenic cleavage; M18 aspartyl aminopeptidase (Plasmodium falciparum 3D7); inhibition, % at 7.35 µM;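 active = inhibition above the campaign mean inhibition over all tested compounds plus 3 SD, cut at about 28% in these data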;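 note: 0% = plate median of test compound wells and 100% = 2 mM ZnCl2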
* marks the source's active call; other numbers are inactive results; ? = inconclusive; nt = no result shown.

SMILES	APOBEC3A inh	Yeast superoxide	NRP1-CendR mod	ALR inh	A3G deaminase	M18AAP inhibitor
CC(=O)c1cccc(NC(=O)CSc2nc(N3CCCCC3)nc(N3CCCCC3)n2)c1	-4	117	6	nt	-3	6
COc1cc(O)ccc1C(=O)CCc1ccc(O)cc1	-1	103	18	99*	-5	3
CC(C)C(CCN1C(=O)c2ccccc2C1=O)c1ccco1 (stereo not drawn)	0	96	10	90*	-4	7
COc1ccc(CCNC(=O)Nc2nc(C(N)CCc3ccccc3)cs2)cc1OC (stereo not drawn)	nt	nt	-5	nt	nt	nt
CCc1cccc(NC(=O)CS(=O)Cc2nc(-c3ccc(C)cc3)oc2C)c1 (stereo not drawn)	1	117	-1	99*	2	-7
Oc1cccc(C(=S)N2CCC(Cc3ccccc3)CC2)c1	-3	111	16	2	27	27
O=C(c1ccc(S(=O)(=O)c2ccc(F)cc2)c([N+](=O)[O-])c1)N1CCCCCC1	-3	107	-2	96*	-3	-5
CN(C)c1ccc(NC(=O)c2cnsn2)cc1	-2	102	-4	99*	-4	2
CCn1c(=O)n(CC)c2cc(N3CCCC3)c(NC(=O)c3ccccc3C)cc21	-3	98	27*	99*	-3	19
COc1ccc(N2CCC(CNC(=S)Nc3cccc(OC)c3)C2)cc1 (stereo not drawn)	-3	94	nt	15	3	15
CCN1C(=O)C(=Cc2cccc(OC)c2Oc2ccc([N+](=O)[O-])cc2[N+](=O)[O-])SC1=S	0	128	25*	-14	-4	12
CCN(CCCNC(=O)CN(C)S(=O)(=O)c1cccc2nsnc12)c1cccc(C)c1	-1	89	0	99*	1	8
NC(=O)C1(N2CCCCC2)CCN(C(=S)Nc2ccccc2)CC1	3	97	0	0	-7	3
Cc1ccc2[nH]cc(CCNC(=O)c3cccnc3)c2c1	-1	99	-4	96*	2	-5
Cc1onc(-c2ccccc2)c1C(=O)NN1CCOCC1	5	88	4	-1	1	nt
COc1ccc(COc2cc(-c3cccc(OC)c3)nc3ccc(NC(=O)c4ccc(N(C)C)cc4)cc23)cc1	-1	nt	28*	-19	-6	3
COc1ccccc1/C=C/C=N/N1CCN(c2ccccn2)CC1	-8	92	-10	38	-10	-4
COc1cc(C2C(C(C)=O)=C(O)C(=O)N2CCN2CCOCC2)ccc1O (stereo not drawn)	-7	116	-13	12	-7	-3
CCN1C(=S)SC(=O)C1=C1C=C(C)OC(C)=C1	-6	103	55	-5	-3	-1
Cc1ccc(/C=C2\SC(=S)N(CC3CCCO3)C2=O)o1 (stereo not drawn)	11	109	-65	-4	18	18
O=C(N/N=C/c1ccc(O)cc1O)c1ccncc1	-6	95	3	25	-7	17
O=[N+]([O-])c1ccc2c(c1)OCCOCCOCCOCCOCCOCCO2	-1	102	6	-31	-3	-3
COc1cccc(-c2csc(NC3OC(=O)c4c3ccc(OC)c4OC)n2)c1 (stereo not drawn)	-2	99	-7	97*	-6	-15
CCOC(=S)SCc1cn2ccccc2n1	0	105	2	98*	-3	13
O=C1OC(c2ccccc2)/C(=C(/O)c2ccccc2)C1=O (stereo not drawn)	-7	113	-15	92*	-6	18
SMILES	APOBEC3A inh	Yeast superoxide	NRP1-CendR mod	ALR inh	A3G deaminase	M18AAP inhibitor
Cc1ccc(C2(C)NC(=O)N(CC(=O)Nc3ccccc3N3CCCCC3)C2=O)cc1 (stereo not drawn)	-1	102	20	4	-6	nt
CC(C)C(=O)N(Nc1nc2ccccc2s1)C(=O)C(C)C	2	96	11	64	0	-1
Cc1cccc(-c2nc(CSc3nc4c(c(=O)[nH]3)CCC4)c(C)o2)c1	-3	115	3	99*	-3	-8
O=C(CNS(=O)(=O)c1ccccc1)N/N=C/c1ccc(O)cc1	-3	104	8	99*	-13	9
COC(=O)c1ccc(COc2ccc(/C=N/O)cc2)o1	0	112	-7	98*	-11	-11
O=c1ccsn1Cc1ccccc1	-4	86	28*	98*	5	33*
O=C(CN1CCN(c2ccc(O)cc2)CC1)Nc1cc([N+](=O)[O-])ccc1Cl	4	106	-10	99*	16	33*
COc1cc(C)cc(C(=O)O)c1C1=C(O)c2cccc(O)c2C(=O)C1=O	35	103	28*	-24	20	nt
Cc1ccc(S(=O)(=O)N(CC(=O)N(C)C)c2cccc([N+](=O)[O-])c2)cc1	0	127	6	1	-2	-5
COc1ccc(Oc2c(-c3ccc(O)cc3O)n[nH]c2C)cc1	-1	103	2	90*	0	3
NC(c1ccccc1)c1csc(NC(=O)Nc2ccccc2Oc2ccccc2)n1 (stereo not drawn)	nt	nt	-2	nt	nt	nt
Nc1nc(-c2ccc(Br)s2)c(Br)s1	-2	94	30*	?	-5	22
Nc1ccc2nc(CCCCc3nc4ccccc4[nH]3)[nH]c2c1	-3	95	15	100*	0	8
COc1ccc(Br)cc1C(=O)Nc1ccccc1N1CCCC1	-4	96	-19	26	-3	nt
Cc1ccc(S(=O)(=O)N(C)CC(=O)Nc2ncccc2C)cc1	-3	111	6	-9	-6	nt
COc1ccc(C(=O)N[C@H](C(=O)Nc2nc3c(s2)CCCC3)C(C)C)cc1	2	96	26*	-3	-3	3
O=C(NCCCn1ccnc1)C(=O)NCC(c1cccnc1)N1CCN(c2ccc(F)cc2)CC1 (stereo not drawn)	-1	93	0	68	2	1
Oc1c(Br)cc(Br)cc1CNn1cnnc1	-2	103	-2	99*	0	11
Cc1c(NC(=O)C(C)OC(=O)c2cccnc2)c(=O)n(-c2ccccc2)n1C (stereo not drawn)	0	115	0	-6	-1	-1
Cc1ccnc(NS(=O)(=O)c2ccc(NC(=O)c3ccc4c(c3)OCCO4)cc2)n1	0	98	4	10	-8	-8
